Hit rate of the full screen: of about 52,000 compounds, about 4,300 (8.3%) were called active. No stated cut-off is given here; in the data, active means survival mostly below about 52% (no sharp cut-off); inactive means mostly above about 56%. Only a selection was taken, and actives are over-represented in it overall.
Each compound was assayed on DeltatarO mutant (assay: S. aureus survival, RN4220 and DeltatarO strains – OD600, teichoic acid synthesis inhibitors, primary screen (AID 463173)). Details: S. aureus RN4220 wild type/DeltatarO growth, OD600, 18 h, hits give low values, screened at 18.75 µg/mL (by protocol).
For `CCN(c1cccc(C)c1)S(=O)(=O)c1cc(Br)cc2c1N(C(C)=O)C(C)C2` (centres undefined), the survival was 51% (active).
In the case of `CCCN1CC=C2C(C#N)=C(N)C(C#N)(C#N)C(c3cccc(OC)c3)C2C1` (centres undefined), the survival is reported as 95% (inactive).
`O=C(C1CCC(Cn2c(=O)c3sccc3n(Cc3cccc(F)c3)c2=O)CC1)N1CCCCC1` (centres undefined) was tested, and the survival was 92% (inactive).
For `O=C(Nc1ccc2nn(-c3ccccc3)nc2c1)c1ccc(-c2cccc(Cl)c2)o1`, the survival was 105% (inactive).
For `COc1ccc(OC)c(N=c2oc3cc(O)ccc3cc2C(=O)Nc2ccccn2)c1`, the survival was 70% (inactive).
With `O=C(CSc1nnc(-c2ccccc2F)o1)Nc1cccc(C(F)(F)F)c1` the survival was 54% (inactive).
`Cn1c(SCc2ccccc2)nnc1C1CCCN1CC(=O)N1CCN(c2ccc(F)cc2)CC1` (centres undefined) was tested, and the survival was 70% (inactive).
In the case of `Cc1nc2ccn(Cc3cccnc3)c(=O)c2cc1C(=O)NCc1ccccc1`, the survival is reported as 72% (inactive).
For `Cc1ccccc1NC(=O)c1c(C)oc2ccc(O)c(CN3CCCC(C)C3)c12` (centres undefined), the survival was 108% (inactive).
`CCOc1ccc(CCNC(=O)CCCn2nc(C)c3sc4ccccc4c3c2=O)cc1` was tested, and the survival was 72% (inactive).
With `CCOC(=O)c1cccc(-n2nnc3c(sc4nc(C)c(Br)c(C)c43)c2=O)c1` the survival was 92% (inactive).
In the case of `COc1cccc(C2CC(=O)Nc3c2c(=O)n(C)c2ncnn32)c1OC` (centres undefined), the survival is reported as 166% (inactive).
With `CC(C)c1ccc(Nc2c(-c3ccccn3)nc3ccccn23)cc1` the survival was -4% (active).
`Cc1ccc(-c2noc(-c3ccc(NCC4CCCO4)c([N+](=O)[O-])c3)n2)cc1` (centres undefined) was tested, and the survival was 74% (inactive).
In the case of `Cc1cccc(NC(=O)Cn2nc(-c3ccc(Cl)cc3)c3ccccc3c2=O)c1`, the survival is reported as 142% (inactive).
`COc1ccccc1Nc1c2c(nc3ccc(NC(=O)c4cccc(OC)c4OC)cc13)CCCC2` was tested, and the survival was 46% (active).
`Cc1ccc(C(=O)NCC(c2cccnc2)N2CCc3ccccc32)cc1C` (centres undefined) was tested, and the survival was 55% (inactive).
For `CC(=O)c1ccc(NC(=O)CCSc2nc(-c3ccco3)cc(C(F)(F)F)n2)cc1`, the survival was 46% (inactive).
With `O=C(CCn1cnc2onc(-c3ccc(F)cc3)c2c1=O)N1CCN(c2ccccc2)CC1` the survival was 60% (inactive).
For `COc1ccc(OCc2nc3c4c(-c5ccc(OC)cc5)c(-c5ccc(OC)cc5)oc4ncn3n2)cc1`, the survival was 70% (inactive).
With `Cc1ccc2nc(-c3ccccc3O)c(Nc3ccccc3C)n2c1` the survival was 92% (inactive).
With `CCCCCN1C(C(=O)c2ccccc2)=C(OC(=O)CC)c2ccccc2S1(=O)=O` the survival was -4% (active).
For `O=S1(=O)C=C(Sc2nnnn2-c2ccccc2)c2ccccc21`, the survival was 4% (active).
With `Cc1cc(C)n(-c2nc3ccccc3nc2Nc2cc(C(=O)O)ccc2C)n1` the survival was 42% (active).
With `O=C(Nc1ccccc1C(F)(F)F)c1ccc2oc(=O)c(S(=O)(=O)c3ccc(F)cc3)cc2c1` the survival was 89% (inactive).
With `CCCOC(=O)c1ccc(NC(=O)Cc2csc(C)n2)cc1` the survival was 105% (inactive).
For `CCn1c(C(=O)N2CCC(C(=O)N3CCN(c4cc(C)ccc4C)CC3)CC2)cc2sccc21`, the survival was 51% (inactive).
In the case of `COC(=O)c1cc2sc(Cl)cc2n1Cc1nc(-c2ccc(OC)cc2)oc1C`, the survival is reported as 72% (inactive).
With `Cc1ccc(Nc2nnc(-c3ccc(C)c(S(=O)(=O)N4CCN(C)CC4)c3)c3ccccc23)cc1` the survival was 80% (inactive).
For `COc1ccc(Cn2c(CNS(=O)(=O)c3ccc(C)c(C)c3)nc3cccnc32)cc1`, the survival was 17% (active).
In the case of `CCn1cc(C(=O)NCC(C)C)c(=O)c2cc(F)c(N3CCN(C(=O)c4ccco4)CC3)cc21`, the survival is reported as 76% (inactive).
In the case of `O=C(Nc1cccc(Cl)c1)c1c(NC(=O)C(F)(F)F)sc2c1CCCC2`, the survival is reported as -2% (active).
In the case of `CCOC(=O)c1c(-c2ccc(OC)cc2)oc2ccc(OCc3ccc(C(=O)OC)cc3)cc12`, the survival is reported as 48% (inactive).
For `CCOC(=O)C1CCN(C(=O)c2ccc3c(=O)n4nc(Nc5cc(C)ccc5C)sc4nc3c2)CC1`, the survival was 84% (inactive).
With `COc1ccccc1CNC(=O)C1CCCN(c2nc3ccccc3n3cccc23)C1` (centres undefined) the survival was 53% (inactive).
`CC(C)C[C@H](N)c1nnc(SCc2ccc(Cl)cc2Cl)o1` was tested, and the survival was 38% (active).
For `CCCCOc1ccccc1CC1C(=O)Nc2ccc(Br)cc21` (centres undefined), the survival was 14% (active).
With `Nc1nc(-c2ccco2)nn1C(=O)c1ccc(Cl)cc1Cl` the survival was 91% (inactive).
In the case of `CCCc1cc(=O)n2[nH]c(NCc3c(F)cccc3Cl)nc2n1`, the survival is reported as 86% (inactive).
For `Nc1ccc(N2CCN(c3ncc(C(F)(F)F)cc3Cl)CC2)c(C(F)(F)F)c1`, the survival was -5% (active).
`COc1ccc(NS(=O)(=O)c2ccc3c(c2)[C@H]2C=CC[C@H]2[C@@H](c2ccc(C(=O)O)cc2)N3)cc1` was tested, and the survival was 72% (inactive).
For `CCOc1cc(-c2nc(-c3ccc(-c4ccccc4)nc3OCC)no2)cc(OCC)c1OCC`, the survival was 53% (inactive).
With `COc1cc(/C=C/c2nc(C#N)c(N3CCCCC3)o2)cc(OC)c1OC` the survival was 89% (inactive).
With `O=C(CC1C(=O)N(c2ccc(F)cc2)C(=O)N1Cc1ccc2c(c1)OCO2)Nc1ccc(F)cc1` (centres undefined) the survival was 72% (inactive).
With `Cc1c2cnn(-c3ccccc3)c(=O)c2c(C)n1CCCC(=O)Nc1ccc(F)cc1F` the survival was 72% (inactive).
For `CCSc1nc(-c2ccccc2)nc2c1Cc1c(CO)cnc(C)c1O2`, the survival was 93% (inactive).
For `COc1ccccc1-n1nc(-c2ccccc2)c2cnc3cc(C(F)(F)F)ccc3c21`, the survival was 81% (inactive).
`CCOCCCNC(=O)C(c1ccc(OC)cc1)N(Cc1ccc2c(c1)OCO2)C(=O)c1ccc(NC(C)=O)cc1` (centres undefined) was tested, and the survival was 50% (inactive).
In the case of `CCN(c1ccccc1)S(=O)(=O)c1ccc(NC(=O)c2nc(SC(C)C)ncc2Cl)cc1`, the survival is reported as 44% (active).
With `COc1cc(Nc2nc(-c3ccc(OC)c(OC)c3)nc3ccccc23)cc(OC)c1` the survival was -2% (active).
In the case of `CC1(C)CC(=O)c2cc(C(=O)Nc3ccc(Br)cc3)c(=O)n(-c3ccc(Cl)cc3)c2C1`, the survival is reported as 42% (active).
In the case of `O=[N+]([O-])c1ccc(C(c2sc3nc(-c4ccco4)nn3c2O)N2CCN(Cc3ccccc3)CC2)cc1` (centres undefined), the survival is reported as 79% (inactive).
In the case of `CCc1ccc(NC(=O)c2ccc(CNS(=O)(=O)c3ccc4c(c3)C(C)(C)C(=O)N4C)cc2)cc1`, the survival is reported as 64% (inactive).
For `CCN(CC)CCNC(=O)CCn1c(=O)c2cccn2c2cccnc21`, the survival was 87% (inactive).
In the case of `Oc1c(C(c2ccccc2)N2CCN(c3cccc(Cl)c3)CC2)sc2nc(-c3ccco3)nn12` (centres undefined), the survival is reported as 74% (inactive).
With `Cc1cccn2c(=O)c(C(=O)N3CCN(c4ccccc4)CC3)cnc12` the survival was 49% (inactive).
For `COc1cc(C2c3c(-c4c(C)cc(C)cc4O)n[nH]c3C(=O)N2CCCOC(C)C)cc(OC)c1OC` (centres undefined), the survival was 86% (inactive).
In the case of `COC(=O)Cn1c(SCCOc2ccccc2OC)nc2ccccc21`, the survival is reported as 51% (inactive).
With `COc1ccc2nc(NC(=O)c3cc(=O)c4cc(C)c(C)cc4o3)sc2c1` the survival was 58% (inactive).
In the case of `Oc1c(C(c2ccccc2)N2CCCC2)sc2nc(-c3ccco3)nn12` (centres undefined), the survival is reported as 0% (active).
With `O=C(NC1CC(=O)N(c2ccccc2)C1)c1ccc(S(=O)(=O)N2CCCC2)cc1` (centres undefined) the survival was 128% (inactive).
`CC1CCCCC1NC(=O)CSc1nccc(=O)[nH]1` (centres undefined) was tested, and the survival was 69% (inactive).
In the case of `Cc1[nH]c2ccccc2c1C1N2CC3(C)CN1CC(C)(C2)C3=O` (centres undefined), the survival is reported as 77% (inactive).
With `Cc1cc(Br)ccc1NC(=O)C1(S(=O)(=O)c2ccc(Cl)cc2)CC1` the survival was 62% (inactive).
In the case of `Cc1ccccc1CNC(=O)c1nn(-c2ccccc2F)nc1CO`, the survival is reported as 85% (inactive).
With `CCN(CC)S(=O)(=O)c1nnc(NC(=O)c2ccc(C(C)C)cc2)s1` the survival was 44% (active).
In the case of `CCn1c(=O)cc(OCC(=O)N2CCN(c3ccc(OC)cc3)CC2)c2ccccc21`, the survival is reported as 71% (inactive).
For `Cc1ccc(Cn2c(C)c(CNCc3ccc(OC(C)C)cc3)c(C(=O)O)c2C)cc1`, the survival was 121% (inactive).
In the case of `Cc1cc(C)nc(NC(N)=NC2CCCCC2)n1`, the survival is reported as 87% (inactive).
In the case of `O=C(NCc1ccc2c(c1)CCN2C(=O)c1ccc(F)cc1)c1c(F)cccc1F`, the survival is reported as 85% (inactive).
In the case of `CCOc1ccc(NC(=O)C2CC(=O)N(c3ccc(C(C)C)cc3)C2)cc1` (centres undefined), the survival is reported as 91% (inactive).
With `Cc1cc(C)n(-c2nc3ccccc3nc2Nc2cccc(C(F)(F)F)c2)n1` the survival was 75% (inactive).
In the case of `Cc1ccc(CCNC(=O)c2ccc(Cn3c(=O)c4cccn4c4cccnc43)cc2)cc1`, the survival is reported as 52% (inactive).
`O=C(O)c1cc(-c2ccccc2)on1` was tested, and the survival was 100% (inactive).
`CC(=O)N1CCN(CCN2C(=O)C3C4c5ccccc5C(c5ccccc54)C3C2=O)CC1` (centres undefined) was tested, and the survival was 94% (inactive).
In the case of `CCN(CC)c1ccc(C2C(C(=O)Nc3ccccc3C)=C(C)Nc3ncnn32)cc1` (centres undefined), the survival is reported as 99% (inactive).
For `COCCNC(=O)CCC(=O)N1Cc2cccc(OC)c2Oc2ncccc21`, the survival was 89% (inactive).
`CCOc1ccc(-c2cc(NC(=O)c3ccccc3)c(C(=O)OC)s2)cc1` was tested, and the survival was 94% (inactive).
`COc1ccccc1C(=O)Nc1ccc(C(=O)OCc2cc(=O)n3c4c(sc3n2)CCCC4)cc1` was tested, and the survival was 37% (active).
For `O=C1c2[nH]nc(-c3ccccc3)c2C(c2ccccc2)N1c1cccc(C(F)(F)F)c1` (centres undefined), the survival was 20% (active).
`CCOC(=O)CN1CCOCCN(CC(=O)OCC)CCOCC1` was tested, and the survival was 64% (inactive).
In the case of `CCc1cc(C(=O)NC(C)c2ccccc2)no1` (centres undefined), the survival is reported as 60% (inactive).
`CCc1ccccc1NC(=O)Cn1c(SCc2ccc(F)cc2)nc2ccncc21` was tested, and the survival was 36% (active).
For `O=C(c1cc(-c2ccccc2O)on1)N1CCCCC1`, the survival was 40% (active).
`Cc1ccc(Cl)cc1NC(c1ccc(F)cc1)c1nnc(-c2ccccc2)o1` (centres undefined) was tested, and the survival was 86% (inactive).
In the case of `CCN(CCCNC(=O)c1cc2cc3ccc(C)cc3nc2s1)c1ccccc1`, the survival is reported as 126% (inactive).
With `Cc1ccc2onc(CNC(=O)NCc3cccc(Cl)c3)c2c1` the survival was 72% (inactive).
With `Cc1ccc(Cc2nc3ccccc3nc2SCC(=O)N2CCN(c3ccccc3F)CC2)cc1` the survival was 49% (inactive).
`CC(C)C(=O)Nc1cccc(C(=O)Nc2nncs2)c1` was tested, and the survival was 87% (inactive).
In the case of `COc1ccc(-c2cn3cccnc3n2)cc1NC(=O)Nc1ccc(Cl)cc1`, the survival is reported as 84% (inactive).
With `COc1cccc(CNC(=O)c2ccc(-c3nc(CS(=O)(=O)c4ccccc4)c(C)o3)cc2)c1` the survival was 72% (inactive).
For `Cc1ccc(C)c(NC(=O)CSc2c3c(nc4ccc(Cl)cc24)CCCC3)c1`, the survival was 53% (inactive).
For `COc1cc(OC)c(NC(=O)N2CCN3CCCCC3C2)cc1Cl` (centres undefined), the survival was 75% (inactive).
With `CCc1ccc(S(=O)(=O)c2cn(C)c3cc(N4CCOCC4)c(F)cc3c2=O)cc1` the survival was 90% (inactive).
`CC(C)CCn1c(=O)c2sccc2n2c(CCCC(=O)NC(C)C)nnc12` was tested, and the survival was 96% (inactive).
In the case of `COc1ccc(-c2cc(C(F)(F)F)n3nc(C(=O)O)c(Cl)c3n2)cc1OC`, the survival is reported as 70% (inactive).
In the case of `Cc1ccc(CN(C(=O)COc2ccc(C)c(C)c2)C2CCS(=O)(=O)C2)o1` (centres undefined), the survival is reported as 92% (inactive).
For `CCOC(=O)c1cc(OC(=O)c2ccc(OC)cc2)n(-c2ccccc2)n1`, the survival was 59% (active).
For `CCOc1ccc(S(=O)(=O)N(CC(=O)NCCc2ccc(OC)c(OC)c2)c2ccccc2)cc1`, the survival was 49% (inactive).
